# Assay results: PubChem BioAssay (NCATS)
# Records with an inconclusive call do not appear. A call without a number means that no potency is given here. Unmarked numbers belong to inactive results. Active and inactive are the calls of the source. The call rests on the fitted dose curve; in most records, active means well fitted inhibition curve with a large enough effect; inconclusive means small, poorly fitted or top-dose-only effect; inactive means no such curve, though single readings can be large or run the other way.
# Tests used:
# [1] = test system: Zika virus NS2B-NS3 protease (unlinked complex); assay: Primary screen GU Rhodamine qHTS for Zika virus inhibitors: Unlinked NS2B-NS3 protease assay (AID 1347159); further: nearly all actives have a fitted effect of over 60% in size
# In short: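 Noncovalent NS2B hydrophilic domain/NS3 protease complex (25 nM final) in 10 mM Tris-HCl pH 8.0, 0.01% Tween 20, preincubated 15 min with compounds (up to 114 microM), then 1.5 microM Rhodamine110 substrate. Fluorescence change over 15 min fitted to 4-parameter Hill.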
# [2] = test system: Zika virus NS2B-NS3 protease (linked construct); assay: Primary screen NINDS Rhodamine qHTS for Zika virus inhibitors (AID 1347160); further: nearly all actives have a fitted effect of over 55% in size
# In short: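 Purified NS2B-NS3 protease with the NS2B hydrophilic domain joined by a flexible linker (25 nM) in 10 mM Tris-HCl pH 8.0, 0.01% Tween 20, preincubated 15 min at RT with compound; Rhodamine110 peptide substrate 1.5 µM; fluorescence change over 15 min; 4-parameter Hill fit.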
# [3] = ZIKV-mCherry secondary qHTS for Zika virus inhibitors (AID 1347158); details: Vero cells, ZIKV-mCherry infection imaging, 48-72 h; further: potency means the concentration at half of the fitted maximal effect
# In short: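 Vero, 5,000 cells/well, o/n 37 °C; cpd pin-transferred in DMSO; ZIKV-mCherry MOI 1, 48-72 h 37 °C; 32% PFA stock fix, Hoechst; imaged 10x DAPI/mCherry; mCherry+ threshold 450 RFU; % infection.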
# [4] = Confirmatory screen NINDS Rhodamine qHTS for Zika virus inhibitors (AID 1347161); further: potency means the concentration at half of the fitted maximal effect; nearly all actives have a fitted effect of over 60% in size
# In short: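 Rhodamine110-peptide cleavage (1.5 µM substrate) by 25 nM linked NS2B-NS3 enzyme at pH 8.0 (Tris, Tween 20), after 15 min RT preincubation with compounds; 15-min fluorescence change normalized to controls and Hill-fitted.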
# [5] = test system: Zika virus NS2B-NS3 protease (linked); assay: 384 well plate NINDS AMC confirmatory qHTS for Zika virus inhibitors (AID 1347163); details: Recombinant NS2B-NS3 protease, Ac-VKTGKR-AMC fluorescence; further: potency means the concentration at half of the fitted maximal effect; nearly all actives have a fitted effect of over 50% in size
# In short: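 Linked NS2B-NS3 protease (final 5 nM, 30 nM or 60 nM) was preincubated with compounds (final up to 1 mM) for ~15 minutes. Ac-VKTGKR-AMC substrate (final 30 microM) then reacted for 25 minutes at room temperature in the dark. Fluorescence (ex 355/em 460 nm) was normalized to no-enzyme and no-inhibitor controls.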
# [6] = test system: Zika virus NS2B-NS3 protease (linked construct); assay: 384 well plate NINDS Rhodamine confirmatory qHTS for Zika virus inhibitors (AID 1347164);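 further: fluorescence from protease cleavage of Ac-LKRR-rhodamine 110 substrate; potency means the concentration at half of the fitted maximal effect; nearly all actives have a fitted effect of over 65% in size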
# In short: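 Linked protease at a final 5 nM, 30 nM or 60 nM was preincubated ~15 min with compounds, then given 10 microM Ac-LKRR-Rhodamine 110. Fluorescence (ex 485/em 538 nm) after 25 min in the dark at room temperature.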
compound,measurement,setting,value
COc1cc(C(=O)O[C@H]2[C@@H]3C=CO[C@@H](O[C@@H]4O[C@H](CO)[C@@H](O)[C@H](O)[C@H]4O)[C@@H]3[C@@]3(CO)O[C@@H]23)ccc1O,Potency,[1],inactive
same,Potency,[2],inactive
CC1C/C=C/C(O)C(O)CC/C=C/c2cc(O)cc(O)c2C(=O)O1 (stereo not drawn),Potency,[1],inactive
same,Potency,[2],inactive
C/C=C(\C)C(=O)O[C@H]1[C@H](OC(C)=O)[C@]2(CO)[C@H](O)[C@H](O)[C@]3(C)C(=CCC4[C@@]5(C)CC[C@H](O[C@@H]6O[C@H](C(=O)O)[C@@H](O)[C@H](O[C@@H]7OC[C@H](O)[C@H](O[C@@H]8OC[C@H](O)[C@H](O)[C@H]8O)[C@H]7O)[C@H]6O[C@@H]6O[C@H](CO)[C@@H](O)[C@H](O)[C@H]6O)C(C)(C)C5CC[C@]43C)[C@@H]2CC1(C)C (stereo partly drawn),"activity change, negative = inhibition",[1],-9.49% [at 19.1 µM]
same,"activity change, negative = inhibition",[2],4.93% [at 10.7 µM]
CC(=O)c1c(O)c(C)c(O)c(Cc2c(O)c3c(c(C(=O)/C=C/c4ccccc4)c2O)OC(C)(C)C=C3)c1O,Potency,[3],3.55 µM (active)
same,Potency,[4],17.8 µM (active)
same,Potency,[5],63.1 µM (active)
same,Potency,[6],31.6 µM (active)
CN1C(=O)N(c2ccc(C#N)c(C(F)(F)F)c2)C(=O)[C@]1(CO)c1ccccc1,Potency,[1],inactive
same,Potency,[2],inactive
CCC(C)(OC(C)=O)C(=O)O[C@H]1[C@H](OC(C)=O)C[C@@H]2[C@@](C)([C@@H]3C[C@H]4C=CO[C@H]4O3)[C@H](C)C[C@H](OC(C)=O)[C@@]2(COC(C)=O)[C@@]12CO2 (stereo partly drawn),Potency,[1],inactive
same,Potency,[2],inactive
C/C=C(\C)C(=O)OC1CC2C(CC=C3CC(OC4CC(OC)C(OC5CC(OC)C(OC6OC(C)C(OC7OC(CO)C(O)C(O)C7O)C(OC)C6O)C(C)O5)C(C)O4)CCC32C)C2(O)CCC(C(C)=O)C12C (stereo not drawn),Potency,[1],inactive
same,Potency,[2],inactive
CN1C(=O)c2ccccc2NC(=O)C1Cc1ccccc1 (stereo not drawn),Potency,[1],inactive
same,Potency,[2],inactive
C1=C2CCCN[C@H]2[C@@H]2C[C@H]1[C@H]1CCCCN1C2,Potency,[1],inactive
same,Potency,[2],inactive
COc1ccccc1CN[C@H]1C2CCN(CC2)[C@H]1C(c1ccccc1)c1ccccc1,Potency,[1],inactive
same,Potency,[2],inactive
CC[C@H]1CN2CC[C@H]1C[C@H]2[C@H](O)c1ccnc2ccc(OC)cc12,Potency,[1],inactive
CO[C@@H]1[C@H](O)[C@@H](O[C@@H]2C[C@H]3CC[C@@H]4C(CC[C@]5(C)[C@@H](C6=CC(=O)OC6)CC[C@]45O)[C@@]3(C)[C@H](O)C2)O[C@H](C)[C@@H]1O[C@@H]1O[C@H](CO)[C@@H](O)[C@H](O)[C@H]1O (stereo partly drawn),Potency,[1],inactive
same,Potency,[2],inactive
CC(CCc1ccc(O)cc1)O[C@@H]1O[C@H](CO[C@H]2OC[C@](O)(CO)[C@H]2O)[C@@H](O)[C@H](O)[C@H]1O (stereo partly drawn),Potency,[1],inactive
same,Potency,[2],inactive
COC(=O)C1(C)CCC(=O)C2(C)c3c(O)cc(C(C)C)cc3C(O)C(OC(C)=O)C12 (stereo not drawn),Potency,[1],inactive
COC1CC(O[C@H]2CC[C@]3(C=O)C4CC[C@]5(C)[C@@H](C6=CC(=O)OC6)CC[C@]5(O)[C@@H]4CC[C@]3(O)C2)OC(C)C1O[C@@H]1O[C@H](CO)[C@@H](O)[C@H](O)[C@H]1O (stereo partly drawn),Potency,[1],inactive
same,Potency,[2],inactive
CC(=O)OC1CC(O)C2(C)C(CC(OC(C)=O)C3(C)C2CCC2(C)C(c4ccoc4)C(=O)C4OC423)C1(C)C (stereo not drawn),Potency,[1],inactive
same,Potency,[2],inactive
CN1CCC[C@@H]1Cc1c[nH]c2ccc(Nc3ncccc3[N+](=O)[O-])cc12,Potency,[1],inactive
same,Potency,[2],inactive
COC1CC(OC2CCC3(C)C(CCC4C3CCC3(C)C(C5=CC(=O)OC5)C(OC(C)=O)CC43O)C2)OC(C)C1OC1OC(CO)C(O)C(O)C1O (stereo not drawn),Potency,[1],inactive
same,Potency,[2],inactive
C[C@H](NC(=O)Cc1cc(F)cc(F)c1)C(=O)N[C@@H]1N=C(c2ccccc2)c2ccccc2N(C)C1=O,Potency,[1],inactive
same,Potency,[2],inactive
Clc1ccc(N2C[C@H]3CC[C@@H](C2)N3)nn1,Potency,[1],inactive
same,Potency,[2],inactive
CCc1[nH]c2ccc(OC)cc2c1CCN(C)C,Potency,[1],inactive
same,Potency,[2],inactive
CCOc1ccccc1-n1c(C(C)N2CCN(C(=O)COc3ccc(Cl)cc3)CC2)nc2ccccc2c1=O (stereo not drawn),Potency,[1],inactive
same,Potency,[2],inactive
C/C=C(\C)C(=O)OC1CC2C(C)(C)OC(=O)CC(OC(C)=O)C2(C)C2CC(OC(=O)C(C)C)C3(C)C(c4ccoc4)CC4OC43C12C (stereo not drawn),Potency,[1],inactive
same,Potency,[2],inactive
COC1=CC(=O)O[C@@H](/C=C/c2ccccc2)C1,Potency,[1],inactive
same,Potency,[2],inactive
COC1CC(OC2CCC3(C)C(=CCC4C3CCC3(C)C(C(C)OC5OC(COC6OC(CO)C(O)C(O)C6O)C(O)C(O)C5O)CCC43O)C2)OC(C)C1OC1OC(C)C(O)C(OC)C1O (stereo not drawn),Potency,[1],inactive
same,Potency,[2],inactive
CO[C@H]1[C@H](O)[C@H](O[C@H]2CC[C@]3(C)C4CC[C@]5(C)[C@H](C6=CC(=O)OC6)CC[C@]5(O)C4CC[C@@H]3C2)O[C@@H](C)[C@@H]1O (stereo partly drawn),Potency,[1],inactive
same,Potency,[2],inactive
CCC1NC(=O)C2C(Cl)C(Cl)CN2C(=O)C(C(C)O)NC(=O)CC(c2ccccc2)NC(=O)C(CO)NC1=O (stereo not drawn),Potency,[1],inactive
same,Potency,[2],inactive
CC[C@H]1CN2CC[C@H]1C[C@@H]2[C@@H](O)c1ccnc2ccc(OC)cc12,Potency,[1],inactive
same,Potency,[2],inactive
C=C[C@H]1CN2CC[C@H]1C[C@@H]2[C@@H](O)c1ccnc2ccccc12,Potency,[1],inactive
same,Potency,[2],inactive
